Sampled rows, rich in hits. Any-hit rate of the full collection: about 2.6%.
PABP1 MLLE inh = inhibitors of PABP1 MLLE–PAM2 peptide binding, primary screen, biochemical, fluorescence polarization, FITC-PAM2, GST-MLLE; Polyadenylate-binding protein 1 (Homo sapiens), P11940; inhibition, % at 20 µM; 0.36% of 360,000 active; AID 588489, 2011; in the data active means inhibition above about 35%, passing the limit was not always enough
Target sequence (P11940 whole entry, looked up): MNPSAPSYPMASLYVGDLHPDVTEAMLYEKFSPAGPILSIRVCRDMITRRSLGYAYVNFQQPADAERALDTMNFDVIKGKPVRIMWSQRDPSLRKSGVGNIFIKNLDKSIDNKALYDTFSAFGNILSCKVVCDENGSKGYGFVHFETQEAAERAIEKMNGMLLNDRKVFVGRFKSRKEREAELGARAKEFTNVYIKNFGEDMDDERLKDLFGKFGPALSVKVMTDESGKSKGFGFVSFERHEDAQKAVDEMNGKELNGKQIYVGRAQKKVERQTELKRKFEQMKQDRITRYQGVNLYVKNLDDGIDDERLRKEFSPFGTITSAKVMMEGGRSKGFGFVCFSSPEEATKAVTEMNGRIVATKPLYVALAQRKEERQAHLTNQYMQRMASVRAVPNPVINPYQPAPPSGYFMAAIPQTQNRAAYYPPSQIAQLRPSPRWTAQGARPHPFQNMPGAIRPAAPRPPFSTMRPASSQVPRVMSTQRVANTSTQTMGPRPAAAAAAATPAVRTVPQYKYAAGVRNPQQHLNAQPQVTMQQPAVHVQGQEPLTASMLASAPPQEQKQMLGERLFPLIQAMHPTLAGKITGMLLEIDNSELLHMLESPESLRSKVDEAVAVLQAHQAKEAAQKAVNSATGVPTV
eIF4H inh = human eIF4H binding inhibitors, primary screen, translation initiation inhibitor project, biochemical, uHTS, fluorescence polarization; Eukaryotic translation initiation factor 4H (Homo sapiens), Q15056; eIF4H fluorescence polarization binding assay; inhibition, % at 35 µM; 0.94% of 290,000 active; AID 2012, 2009;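 further: calls also rest on retests at 20 µM and on dose response follow-up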
CRFBP-R2 block = antagonists of CRF-BP/CRF-R2 complex, primary screen, cell-based, HEK293, calcium dye fluorescence, uHTS. CRF-induced calcium fluorescence. inhibition, % at 11.8 µM. 0.59% of 350,000 active;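 active means inhibition of the ligand-induced calcium signal above about 50% at the single tested concentration, limit read from the data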
PHOSPHO1 inh = PubChem AID 1565 | Phosphoethanolamine/phosphocholine phosphatase (Homo sapiens), Q8TCT1 | recombinant PHOSPHO1, absorbance phosphatase assay | inhibition, % at 13.3 µM | 1.1% of 290,000 active; in the data active means inhibition above about 60%
PABP polyA inh = PABP poly(A) RNA binding inhibitors, primary screen, biochemical, fluorescence polarization, uHTS | 1% of 290,000 active | Polyadenylate-binding protein 1 (Homo sapiens), P11940 | inhibition, % at 35 µM;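 further: calls also rest on retests at 20 µM and on dose response follow-up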
Each line names hits and unclear results; the compound was inactive in the other large screens. Unless noted, how the calls were made is not given here.

O=C(COC(=O)C1CCN(S(=O)(=O)c2ccccc2)CC1)NC(=O)c1ccc(OC(F)F)cc1	CRFBP-R2 block 131.0
CC(=O)c1ccc(OCc2cc(C(=O)N(C)CC3COc4ccccc4O3)no2)cc1 (stereo not drawn)	none (no result: eIF4H inh, PHOSPHO1 inh, PABP polyA inh)
Cc1ccc(S(=O)(=O)NNc2ccccc2)cc1	none
COC(=O)c1cc(C(=O)OCC(=O)c2ccc3c(c2)NC(=O)CO3)cc([N+](=O)[O-])c1	none (no result: eIF4H inh, PHOSPHO1 inh, PABP polyA inh)
Cc1cc(C)cc(CC(=O)N2CCC2(C)C(=O)NS(=O)(=O)c2ccccc2)c1 (stereo not drawn)	none (no result: eIF4H inh, CRFBP-R2 block, PHOSPHO1 inh, PABP polyA inh)
C=CCOc1cccc(CNCc2ccncc2)c1	none
O=c1[nH]c(Cc2ccc(F)cc2)nc2scc(-c3ccc(F)cc3)c12	none
CCn1c(COc2ccc(Cl)cc2)nnc1SCC(=O)Nc1ccc2c(c1)OCO2	PHOSPHO1 inh 60
CNC(=O)c1c(N)sc2c1CCCCC2	eIF4H inh 124, PHOSPHO1 inh 71, PABP polyA inh 128 (no result: PABP1 MLLE inh, CRFBP-R2 block)
N#CC1=C2SCN(c3ccccc3)CN2C(=O)CC1c1ccccc1Cl (stereo not drawn)	PHOSPHO1 inh 86
COc1cc(C(=O)NCc2ccccc2Cl)ccc1OCC(=O)N1CCOCC1	CRFBP-R2 block 62 (no result: eIF4H inh, PHOSPHO1 inh, PABP polyA inh)
Cc1noc(C)c1NC(=O)N(C)C[C@H]1OCc2cn(nn2)CCCC(=O)N([C@@H](C)CO)C[C@@H]1C	none (no result: eIF4H inh, PHOSPHO1 inh, PABP polyA inh)
COc1ccc(N2C(=O)CC(c3ccc([N+](=O)[O-])cc3)C2=O)cc1 (stereo not drawn)	CRFBP-R2 block 63.4
Fc1ccc(CSc2ccc(-c3ccco3)nn2)cc1	eIF4H inh inconclusive, PABP polyA inh 68
O=C(O)CC12CC3CC(C1)CC(n1ncc(N4CCC5(CC4)OCCO5)c(Cl)c1=O)(C3)C2	none
Cc1ccc(NC(=O)Cn2ncn3c(cc4ccccc43)c2=O)cc1F	CRFBP-R2 block 60
COc1ccc(Br)cc1C1CC(=O)N2CN(Cc3ccccc3)CSC2=C1C#N (stereo not drawn)	none
CCc1cc2cc(C)cc(C)c2nc1SCC(=O)N1CCN(C(=O)c2ccco2)CC1	CRFBP-R2 block 52.1
Fc1cccc(CSc2ccc(-c3ccco3)nn2)c1	none
CCN(CC)C(=O)C1=C(C)N(CCCOC)C(=O)C(CC(=O)NC(c2ccccc2)c2ccccc2)C1 (stereo not drawn)	none (no result: eIF4H inh, PHOSPHO1 inh, PABP polyA inh)
CCOC(=O)C1=NN(c2ccccc2)C2=NC(C)=C(C(=O)OC)C(c3cccs3)N12 (stereo not drawn)	CRFBP-R2 block 75 (no result: eIF4H inh, PHOSPHO1 inh, PABP polyA inh)
Cc1csc(=O)n1CCC(=O)OCC(=O)NCc1ccccc1	none (no result: eIF4H inh, PHOSPHO1 inh, PABP polyA inh)
CC1(Oc2ccc3ccccc3c2)CCN(Cc2cccn2-c2nccs2)C1 (stereo not drawn)	none (no result: eIF4H inh, CRFBP-R2 block, PHOSPHO1 inh, PABP polyA inh)
Cc1nn(CC(=O)N(C)C)c(C)c1S(=O)(=O)N1CCOCC1	none (no result: eIF4H inh, PHOSPHO1 inh, PABP polyA inh)
O=C(O)CCCN1C(=O)/C(=C/c2ccc(-c3nc4ccccc4s3)o2)SC1=S	eIF4H inh inconclusive, PHOSPHO1 inh 69.3, PABP polyA inh active
CCn1c(COc2ccccc2C)nnc1SCC(=O)CC(=O)Nc1ccccc1	PHOSPHO1 inh 69
CC(=O)NC(Cc1ccc(C(C)C)cc1)C(=O)NC1CCN(C(=O)c2cccc(C)c2)CC1 (stereo not drawn)	CRFBP-R2 block 53
Cc1ccc(NC(=O)CN(C)C(=O)COc2ccc(Br)cc2)cc1	none (no result: eIF4H inh, PHOSPHO1 inh, PABP polyA inh)
COc1cccc(-n2c(CCn3nc(C)c([N+](=O)[O-])c3C)n[nH]c2=S)c1	none
CCOc1nc(C)ccc1-c1noc(-c2ccco2)n1	none
COc1ccc(C(C#N)CC(=O)c2ccc(OCc3ccccc3)c(OC)c2)cc1OC (stereo not drawn)	none (no result: eIF4H inh, PHOSPHO1 inh, PABP polyA inh)
CC(C)(C)C1CC=C2C(C#N)=C(N)C(C#N)(C#N)C(c3cccs3)C2C1 (stereo not drawn)	eIF4H inh 93, PABP polyA inh 121 (no result: PABP1 MLLE inh, CRFBP-R2 block)
O=C(c1ccc(OC2CCN(CCCc3ccccc3)CC2)cc1)N1CCCC1	none
Cc1ccc(C#N)c(SCc2ccccc2F)n1	none
Cc1ccc(OC(C)C(=O)Nc2ccc3c(c2)n(C)c(=O)n3C)cc1C (stereo not drawn)	PHOSPHO1 inh 60
CCCC(=Nc1ccc(N)cc1)C1=C(O)C(C(=O)OC)C(C)(C)CC1=O (stereo not drawn)	eIF4H inh 57, PABP polyA inh 64
CCOC(=O)N1CCN(C(=O)c2ccc3c(=O)n(-c4ccc(OC)cc4)c(=S)[nH]c3c2)CC1	none
C=C1c2cc(C)ccc2NC(=O)N1c1ccc(C)cc1	PHOSPHO1 inh 73
N#Cc1c(Cl)nc(SCc2ccccc2)nc1-c1ccccc1	PHOSPHO1 inh 96 (no result: PABP1 MLLE inh, CRFBP-R2 block)
Cc1ccc(S(=O)(=O)N2CCCCC2)cc1NC(=O)CNCc1ccco1	eIF4H inh 83, PABP polyA inh 2.4
COC(=O)[C@H]1C[C@@]2(O)CN(S(=O)(=O)c3ccc(C)cc3)C[C@@]2(OC(=O)NC2CC2)C[C@H]1C(=O)OC	none (no result: eIF4H inh, PHOSPHO1 inh, PABP polyA inh)
O=C(O)c1cccc(-c2ccc(/C=c3/sc4nc5ccccc5n4c3=O)o2)c1	PHOSPHO1 inh 85
CCn1c(COc2ccccc2C)nnc1SCC(=O)O	none
CN(Cc1cccnc1)Cc1c(C(=O)N2CCc3ccccc3C2)nc2ccc(Cl)cn12	PABP polyA inh 37
Cn1cccc1/C=N/n1c(-c2ccc(Cl)cc2Cl)n[nH]c1=S	PHOSPHO1 inh 76.6
CC(C)(C)C(=O)Nc1c2c(nn1-c1ccc(F)cc1)CSC2	PABP1 MLLE inh 37
CN1C(=O)[C@H]2[C@@H](c3ccc(C(F)(F)F)cc3)N[C@]3(CCCN(Cc4ccc(Br)cc4)C3=O)[C@H]2C1=O	none (no result: eIF4H inh, PHOSPHO1 inh, PABP polyA inh)
